# Results reported in the supplement of paper PMC12494721.
# Counter-ions that a name gives are not always drawn.
# Columns and labels:
# Details in all cases: incubation time: 27 h, anaerobic, 37 °C;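 for the amine columns active = adjusted P below 0.05 in both replicates with a change the same way and a mean fold change under 0.8 or over 1.25; inactive = the rest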
# [1] = tested on: Clostridium sporogenes DSM 1664; test: growth (OD595) fold change vs plate DMSO controls (fold change (ratio)); higher = more growth
# Method in brief: (§1)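 Growth is the fold change relative to the median of plate DMSO controls. Readings came from anaerobic mGAM cultures in 96-well plates grown for 27 h at 37 °C and read at 595 nm. They were blank-subtracted, corrected for compound background with 20 µM compound solutions in water, and converted to OD with a calibration factor of 5. Values are means of 2 biological replicates, and fold changes above 1.5 were set to NA.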
# Escherichia coli IAI1 [2] = test: as above
# Method in brief: as §1
# [3] = tested on: Klebsiella aerogenes DSM 30053; test: as above
# Method in brief: as §1
# [4] = tested on: Ruminococcus gnavus DSM 108212; test: as above
# Method in brief: as §1
# [5] = tested on: Klebsiella aerogenes DSM 30053; test: fold change of Histamine concentration vs plate DMSO controls (fold change (ratio)); higher = more amine produced, active = hit call of the paper (significant change in both replicates, either direction)
# Method in brief: (§2)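 Using LC–triple-quadrupole MS with dynamic MRM, amines were quantified against external calibration curves and corrected for drift within each batch. Samples were whole anaerobic mGAM cultures of four gut strains, grown 27 h at 37 °C from OD 0.1 before 1:1 dilution, extracted with cold acetonitrile/methanol containing 0.1% formic acid and centrifuged. Compounds were present at 20 µM final (sweeteners at 50 µM final). The numbers are fold changes versus plate DMSO controls, each the mean of 2 biological replicates.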
# [6] = tested on: Clostridium sporogenes DSM 1664; test: fold change of Tryptamine concentration vs plate DMSO controls (fold change (ratio)); higher = more amine produced, active = hit call of the paper (significant change in both replicates, either direction)
# Method in brief: as §2
# [7] = tested on: Ruminococcus gnavus DSM 108212; test: as above
# Method in brief: as §2
# Escherichia coli IAI1 [8] = test: fold change of Putrescine concentration vs plate DMSO controls (fold change (ratio)); higher = more amine produced, active = hit call of the paper (significant change in both replicates, either direction)
# Method in brief: as §2
# [9] = tested on: Klebsiella aerogenes DSM 30053; test: as above
# Method in brief: as §2
# Escherichia coli IAI1 [10] = test: fold change of Cadaverine concentration vs plate DMSO controls (fold change (ratio)); higher = more amine produced, active = hit call of the paper (significant change in both replicates, either direction)
# Method in brief: as §2
# [11] = tested on: Klebsiella aerogenes DSM 30053; test: as above
# Method in brief: as §2
# [12] = tested on: Ruminococcus gnavus DSM 108212; test: fold change of 2-Phenylethylamine concentration vs plate DMSO controls (fold change (ratio)); higher = more amine produced, active = hit call of the paper (significant change in both replicates, either direction)
# Method in brief: as §2
SMILES,growth [1],growth (Escherichia coli IAI1 [2]),growth [3],growth [4],fold change of Histamine concentration [5],fold change of Tryptamine concentration [6],fold change of Tryptamine concentration [7],fold change of Putrescine concentration (Escherichia coli IAI1 [8]),fold change of Putrescine concentration [9],fold change of Cadaverine concentration (Escherichia coli IAI1 [10]),fold change of Cadaverine concentration [11],fold change of 2-Phenylethylamine concentration [12]
C[N+]1(C)CCC(=C(c2ccccc2)c2ccccc2)CC1 [Diphemanil methylsulfate] (20 µM),1.04,1.02,1.07,0.984,0.94 (inactive),1.17 (inactive),1.01 (inactive),0.958 (inactive),0.962 (inactive),1.02 (inactive),1.02 (inactive),1.06 (inactive)
CC1(C)S[C@@H]2[C@H](NC(=O)C(c3ccccc3)S(=O)(=O)O)C(=O)N2[C@H]1C(=O)O (stereo not given in full) [Sulbenicillin sodium salt] (20 µM),0,0.378,0.634,0,1.18 (inactive),0.0125 (active),0.086 (active),1.84 (inactive),0.969 (inactive),1.87 (active),1.08 (inactive),0.0641 (active)
COC(=O)Nc1nc2cc([S+]([O-])c3ccccc3)ccc2[nH]1 (stereo not given) [Oxfendazole] (20 µM),0.943,1.04,1.01,0.99,1.01 (inactive),1.01 (inactive),1.04 (inactive),0.99 (inactive),1.04 (inactive),0.981 (inactive),1.04 (inactive),0.999 (inactive)
CC(=O)N[C@@H](CCC(N)=O)C(=O)O [Acetyl-L-glutamine] (20 µM),1.04,0.982,0.977,1.12,1.03 (inactive),0.997 (inactive),1.02 (inactive),0.98 (inactive),1 (inactive),0.977 (inactive),0.99 (inactive),1.05 (inactive)
CC(=O)N(CC(O)CO)c1c(I)c(C(=O)NCC(O)CO)c(I)c(C(=O)NCC(O)CO)c1I (stereo not given) [Iohexol] (20 µM),1,1.02,1.04,0.911,0.958 (inactive),0.975 (inactive),1.01 (inactive),1.02 (inactive),0.997 (inactive),0.992 (inactive),1 (inactive),1.01 (inactive)
Nc1c(Br)cc(Br)cc1CN[C@H]1CC[C@H](O)CC1 [Ambroxol hydrochloride] (20 µM),0.943,1.07,0.958,0.75,1.03 (inactive),1.04 (inactive),1 (inactive),1.05 (inactive),1 (inactive),1.01 (inactive),0.991 (inactive),0.985 (inactive)
CCCCCCC[N+](CC)(CC)CCCCc1ccc(Cl)cc1 [Clofilium tosylate] (20 µM),1.2,0.984,1.07,1.26,0.897 (inactive),1.32 (inactive),0.792 (inactive),1.17 (inactive),0.968 (inactive),0.947 (inactive),1.03 (inactive),0.867 (inactive)
C[C@H](CCC(=O)O)[C@H]1CC[C@H]2[C@@H]3[C@H](O)C[C@@H]4C[C@H](O)CC[C@]4(C)[C@H]3CC[C@]12C [Chenodiol] (20 µM),1.06,0.995,1.02,1.01,1 (inactive),1.03 (inactive),1.03 (inactive),1 (inactive),0.999 (inactive),1.04 (inactive),1.02 (inactive),0.994 (inactive)
C[C@@H]1C[C@H]2[C@@H]3C[C@H](F)C4=CC(=O)C=C[C@]4(C)[C@@]3(F)[C@@H](O)C[C@]2(C)[C@@]1(O)C(=O)COC(=O)C(C)(C)C [Flumethasone pivalate] (20 µM),0.889,0.954,1,0.811,1.04 (inactive),1 (inactive),1.04 (inactive),1 (inactive),0.998 (inactive),1.02 (inactive),0.984 (inactive),1.05 (inactive)
Cc1cc(C(=O)NNCc2ccccc2)no1 [Isocarboxazid] (20 µM),1.17,1.04,1.18,0.995,0.915 (inactive),1.09 (inactive),1.07 (inactive),1.05 (inactive),0.987 (inactive),0.983 (inactive),1.02 (inactive),1.09 (inactive)
C#C[C@]1(O)CC[C@H]2[C@@H]3CCC4=Cc5oncc5C[C@]4(C)[C@H]3CC[C@@]21C [Danazol] (20 µM),0.903,0.883,0.858,0.744,1.07 (inactive),0.887 (inactive),1.03 (inactive),1.01 (inactive),1.02 (inactive),0.994 (inactive),0.993 (inactive),0.997 (inactive)
O=C1Nc2ccc(Cl)cc2[C@@](C#CC2CC2)(C(F)(F)F)O1 [Efavirenz] (20 µM),1.25,1.01,1.02,1.22,0.986 (inactive),1.02 (inactive),0.936 (inactive),1.04 (inactive),0.985 (inactive),1.02 (inactive),0.997 (inactive),0.935 (inactive)
CN(C)CCCOc1nn(Cc2ccccc2)c2ccccc12 [Benzydamine hydrochloride] (20 µM),1.1,0.95,0.978,1.04,1.05 (inactive),0.95 (inactive),0.986 (inactive),0.983 (inactive),1.03 (inactive),0.967 (inactive),1.01 (inactive),0.92 (inactive)
CC(COc1ccccc1)NN (stereo not given) [Phenoxypropazine dihydrochloride] (20 µM),1.06,0.99,0.988,0.995,1.05 (inactive),0.619 (active),1 (inactive),1.01 (inactive),1.01 (inactive),0.965 (inactive),1.02 (inactive),1.01 (inactive)
CC(=O)N1CCN(c2ccc(OCC3COC(Cn4ccnc4)(c4ccc(Cl)cc4Cl)O3)cc2)CC1 (stereo not given) [Ketoconazole] (20 µM),1.17,0.988,1,0.945,0.927 (inactive),1.03 (inactive),0.984 (inactive),1.04 (inactive),0.979 (inactive),1.02 (inactive),0.994 (inactive),0.937 (inactive)
O=C(O)CNC(=O)c1ccccc1 [Hippuric acid] (20 µM),1.12,1.02,1.02,1.05,1.03 (inactive),1.05 (inactive),1.08 (inactive),0.979 (inactive),0.997 (inactive),0.94 (inactive),1.01 (inactive),1.09 (inactive)
C[C@H](CCC(=O)O)[C@H]1CC[C@H]2[C@@H]3C(=O)C[C@@H]4CC(=O)CC[C@]4(C)[C@H]3CC(=O)[C@]12C [Dehydrocholic acid] (20 µM),0.917,0.968,0.94,0.872,1.02 (inactive),0.96 (inactive),0.987 (inactive),0.975 (inactive),1.01 (inactive),0.982 (inactive),1.01 (inactive),0.859 (inactive)
CC(C)OC(=O)C(C)(C)Oc1ccc(C(=O)c2ccc(Cl)cc2)cc1 [Fenofibrate] (20 µM),1.12,1.04,1.04,1.36,0.941 (inactive),1.03 (inactive),1.05 (inactive),1.03 (inactive),0.984 (inactive),1.03 (inactive),1.01 (inactive),1.05 (inactive)
CN(C)CC/C=C1\c2ccccc2CSc2ccccc21 [Dosulepin hydrochloride] (20 µM),1.07,0.99,0.968,0.844,0.887 (inactive),1.17 (inactive),0.961 (inactive),1.03 (inactive),0.941 (inactive),1.01 (inactive),1.06 (inactive),0.952 (inactive)
CC(C)(Oc1ccc(CCNC(=O)c2ccc(Cl)cc2)cc1)C(=O)O [Bezafibrate] (20 µM),1.06,1.01,0.993,0.854,0.964 (inactive),0.996 (inactive),1.01 (inactive),0.997 (inactive),0.991 (inactive),0.983 (inactive),0.992 (inactive),1.01 (inactive)
O=C1c2c(O)ccc(O)c2C(=O)c2c(NCCNCCO)ccc(NCCNCCO)c21 [Mitoxantrone dihydrochloride] (20 µM),0.733,0.831,1.02,1.24,0.924 (inactive),1.01 (inactive),0.978 (inactive),0.999 (inactive),1.02 (inactive),0.988 (inactive),1.04 (inactive),0.958 (inactive)
CCc1cccc(CC)c1NC(=O)CN(CC(=O)O)CC(=O)O [Etifenin] (20 µM),1.08,1,1.08,1.1,0.925 (inactive),1.02 (inactive),0.951 (inactive),0.998 (inactive),1 (inactive),0.987 (inactive),1.02 (inactive),0.924 (inactive)
CCN(CC)C(=O)c1cccnc1 [Nikethamide] (20 µM),1.07,1.01,0.998,1.13,1.02 (inactive),1.05 (inactive),1.05 (inactive),1.06 (inactive),1 (inactive),1.08 (inactive),0.993 (inactive),1.08 (inactive)
CC1CC(OC(=O)C(O)c2ccccc2)CC(C)(C)C1 (stereo not given) [Cyclandelate] (20 µM),0.937,1.02,1.04,1.02,0.997 (inactive),1.04 (inactive),1.03 (inactive),0.959 (inactive),1.02 (inactive),1.02 (inactive),1.01 (inactive),1.03 (inactive)
CN(CCCCCCCCCCN(C)C(=O)Oc1cccc([N+](C)(C)C)c1)C(=O)Oc1cccc([N+](C)(C)C)c1 [Demecarium bromide] (20 µM),0.744,0.974,1.04,0.614,0.986 (inactive),0.871 (inactive),1.06 (inactive),0.987 (inactive),1.01 (inactive),1.03 (inactive),1.01 (inactive),1.06 (inactive)
